Out of some 320,000 compounds screened, about 22,000 (6.9%) were called active. Another 27% or so got no clear call; they are omitted. Calls follow the shape of the dose curve; as a rule, active = well fitted inhibition curve with a large enough effect; inconclusive = small, poorly fitted or top-dose-only effect, or another doubt; inactive = no such curve, though single readings can be large or run the other way. The entries come from a sample that favours actives as a whole. Where a call stands in place of a potency, no number is given.
Potency is read from the fitted curve at half-maximal effect.

The nature of this test: Primary qHTS for delayed death inhibitors of the malarial parasite plastid, 96 hour incubation. The settings on record: P. falciparum luciferase reporter growth; series mostly up to 28.7 µM. The essentials:
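Two-generation exposure (96 h) targets delayed-death phenotype. Reporter parasites carrying integrated firefly luciferase, in red cells at 2% hematocrit and 0.05% parasitemia final, kept at 37 C, 5% CO2; luminescence loss indicates inhibition.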
(In qHTS, concentration-response curves come from the screen itself.)
With `Cc1ccc(Nc2nc(-c3ccc(O)cc3O)cs2)nc1`, the Potency entry was “inactive”.

For the compound `O=C(Nc1ccccc1C(=O)N1CCOCC1)c1ccc(Cl)cc1`, the Potency was 13.1 µM (active).

For `NS(=O)(=O)c1ccc(CCNC(=O)CN2C(=O)c3ccccc3S2(=O)=O)cc1`, the Potency entry was “inactive”.

Regarding `Cc1ccc(NC(=S)NCCc2ccc(Cl)cc2)c(C)c1`, the Potency entry is “inactive”.

Take `CC1(C)CC(=O)c2ccc(O)cc2O1`: the Potency entry is “inactive”.

`CC(=O)Nc1ccc(NC(=O)CSc2nnnn2C2CCCCC2)cc1`: the Potency entry is “inactive”.

With `O=C(OCc1nnc(-c2ccccc2)o1)c1cc(=O)[nH]c2ccccc12`, the Potency entry is “inactive”.

On to `OC(CNC1CCCC1)COc1ccc(F)cc1` (stereo not drawn), for which the Potency entry is “inactive”.

Take `CC(C)Cc1nc(Cl)c(C#N)c2c1CCC2`: the Potency result was “inactive”.

`COc1ccc(NC(=O)CCC(=O)Nc2nnc(C3CCCCC3)s2)cc1`: the Potency entry is “inactive”.

As for `O=C(COc1ccccc1)N1CCN=C1SCc1cccc(F)c1`, the Potency entry was “inactive”.

As to `O=C(CNC(=O)c1ccccc1F)c1ccc(Br)cc1`, the Potency entry was “inactive”.

Regarding `COc1ccc2oc(=O)c(C(=O)N3CCCc4ccccc43)cc2c1`, the Potency entry is “inactive”.

Regarding `O=C(COC(=O)C1CC2CCCC(C1)C2=O)NC(=O)c1ccccc1` (stereo not drawn), the Potency entry was “inactive”.

`COc1ccc(-c2cc(C(=O)N(C)Cc3ccccc3)c3ccccc3n2)cc1`: the Potency result is “inactive”.

As to `O=S(=O)(c1cccc(-c2nnc3n2CCCCC3)c1)N1CCOCC1`, the Potency result was “inactive”.

For the compound `CC(=O)Nc1ccc(S(=O)(=O)N2CCn3cccc3C2C)cc1` (stereo not drawn), the Potency result is “inactive”.

On to `Cc1cc(C)n2nc(C(=O)OCC(=O)N(C)CC(=O)Nc3ccc(F)cc3)nc2n1`, for which the Potency result was “inactive”.

Regarding `Cc1ccc(C(NC(=O)N2CCCC2)C(Cl)(Cl)Cl)cc1F` (stereo not drawn), the Potency is 8.28 µM (active).

Regarding `O=C(NNC(=O)c1cccc(S(=O)(=O)Nc2ccc(Cl)cc2)c1)c1ccc(=O)[nH]c1`, the Potency entry was “inactive”.

As to `O=C(COC(=O)Cc1c[nH]c2ccccc12)NCCc1ccccc1`, the Potency entry was “inactive”.

With `O=C(NC1CCN(C(=S)Nc2ccc(Cl)cc2)CC1)C1CCCCC1`, the Potency result was “inactive”.

Turning to `CN1CCN(Cc2c(C(=O)N3CCc4ccccc4C3)nc3ccc(Cl)cn23)CC1`, the Potency result was “inactive”.

As to `O=C(CN1C(=O)COc2ccccc21)NCCN1CCc2ccccc2C1`, the Potency entry is “inactive”.

`CC(C)C(=O)N1c2ccccc2NC2=C(C(=O)CCC2)C1c1ccc(N(C)C)cc1` (stereo not drawn): the Potency is 2.33 µM (active).

Take `O=C(COC(=O)CCCN1C(=O)c2cccc3cccc(c23)C1=O)NC1CCS(=O)(=O)C1` (stereo not drawn): the Potency result is “inactive”.

In the case of `CCOC(=O)C1(Cc2cccc(OC)c2)CCN(C(C)CC(C)(C)O)CC1` (stereo not drawn), the Potency entry is “inactive”.

Regarding `CCN(CC)c1ccc(NC(=O)c2ccc(=O)[nH]c2)cc1S(=O)(=O)Nc1ccc(OC)cc1`, the Potency is 9.28 µM (active).

Regarding `COc1ccccc1C(=O)Nc1ccc(OCc2nnc3c4ccccc4c(C)nn23)cc1`, the Potency is 9.28 µM (active).

`CCn1c(SCC(=O)Nc2ccc(OC)c(OC)c2)nnc1-c1c[nH]c2ccccc12`: the Potency was 11.7 µM (active).

`CCOC(=O)N1CCN(C(=O)CSc2nnc(-c3c[nH]c4ccccc34)n2CCOC)CC1`: the Potency entry is “inactive”.

As to `CCOC(=O)c1c(NC(=O)CCl)sc(C(=O)N(CC)CC)c1C`, the Potency is 9.28 µM (active).

As to `COc1ccc2cc1Oc1ccc(cc1)C[C@H]1c3cc(c(OC)cc3CCN1C)Oc1c(O)c(OC)cc3c1[C@H](C2)N(C)CC3`, the Potency was 1.85 µM (active).

In the case of `Clc1ccc(C[n+]2cc(-c3ccc(Cl)cc3)n3c2CCC3)cc1`, the Potency was 0.37 µM (active).

Turning to `CC1CN(c2nc(-c3ccccc3)nnc2-c2ccccc2)CC(C)O1` (stereo not drawn), the Potency was 0.828 µM (active).

As for `O=C(/C=C/c1cccc([N+](=O)[O-])c1)N1CCN(Cc2ccccc2)CC1`, the Potency result was “inactive”.

In the case of `CCn1c(Cc2ccc(OC)cc2)nnc1SCC(=O)Nc1ccc(N2CCOCC2)cc1`, the Potency entry was “inactive”.

For `CCOC(=O)c1cccc(NC(=O)CCc2nnc3ccc(N4CCOCC4)nn23)c1`, the Potency result was “inactive”.

With `C[C@H](NC(=O)C1CC(=O)N(c2ccc3c(c2)OCCO3)C1)C(=O)N1CCC(C(=O)O)CC1` (stereo partly drawn), the Potency entry was “inactive”.

With `CSc1ccccc1OCc1cc(C(=O)N2C[C@H]3CC[C@H]2C3)no1`, the Potency result is “inactive”.

For `O=[N+]([O-])c1ccc2c(c1)C(N1CCOCC1)/C(=C/C1(O)CCCCC1)O2` (stereo not drawn), the Potency was 1.65 µM (active).

With `Oc1ccccc1CN1CCN(C(c2ccccc2)c2ccccc2)CC1`, the Potency was 0.828 µM (active).

For `CC(C)(C)C(=O)CN1C2=NCCN2c2ccccc21`, the Potency result is “inactive”.

As for `Cc1cccc(NC(=O)Cn2cc(C(=O)c3ccco3)c3ccccc32)c1`, the Potency entry is “inactive”.

Take `O=C(CCn1nnc2ccccc2c1=O)N[C@@H](Cc1c[nH]c2ccccc12)C(=O)O`: the Potency entry is “inactive”.

As for `CC(C)(C)NC(=O)NC(=O)COC(=O)C1c2ccccc2Oc2ccccc21`, the Potency entry was “inactive”.

For `CC1=C(C(N)=O)C(c2ccc(F)cc2)n2nc(CCCO)nc2N1` (stereo not drawn), the Potency result is “inactive”.

For the compound `CCc1ccc(NC(=O)NC(C)c2ccc3c(c2)OCO3)cc1` (stereo not drawn), the Potency entry is “inactive”.

As for `CCn1c(SCC(=O)NC2CC2)nnc1-c1ccccc1OC`, the Potency result is “inactive”.

In the case of `C=CCn1c(COc2ccccc2C)nnc1SCC(=O)O`, the Potency result is “inactive”.

For the compound `CCC(C)N1C(=O)S/C(=C/c2ccc(Sc3nc4ccccc4[nH]3)o2)C1=O` (stereo not drawn), the Potency is 1.65 µM (active).

`COc1ccc(C2NC(=O)C(=O)/C2=C(\O)c2ccc(Cl)cc2)cc1OC` (stereo not drawn): the Potency entry is “inactive”.

In the case of `CCN(C(=O)CSc1ncnc2sccc12)c1c(N)n(Cc2ccccc2)c(=O)[nH]c1=O`, the Potency entry was “inactive”.

In the case of `CC(=O)Nc1ccc(NC(=O)C2CCCN(S(=O)(=O)c3ccc(Cl)cc3)C2)cc1` (stereo not drawn), the Potency entry is “inactive”.

On to `Cc1cc(S(=O)(=O)NC2CCCC2)ccc1-n1cnnn1`, for which the Potency entry is “inactive”.

On to `CCOc1cc(/C=C2\C(=N)N3N=C(C)SC3=NC2=O)ccc1OCCOc1ccccc1`, for which the Potency entry is “inactive”.

As for `O=C(COC(=O)C1(c2ccc(F)cc2)CCCC1)N1CCNC1=O`, the Potency result is “inactive”.

For `CCn1nc(C(=O)Nc2ccc(N3CCOCC3)cc2)c2ccccc2c1=O`, the Potency result is “inactive”.

As to `Cc1ccc(-c2nnc(Nc3ccc(C(=O)N(C)C)cc3)c3ccccc23)cc1S(N)(=O)=O`, the Potency result is “inactive”.

Turning to `O=C(O)C1CCC(CNS(=O)(=O)c2ccc(Br)cc2)CC1` (stereo not drawn), the Potency entry was “inactive”.

As to `COc1ccc(Cl)cc1NC(=O)CCN1CCOCC1`, the Potency result was “inactive”.

As to `COc1cccc(/C=C2\C=C(c3ccc(C)cc3)OC2=O)c1OC(C)=O`, the Potency entry is “inactive”.

For `CC(C)CN(C(=O)c1ccc2c(c1)OCO2)C1CCS(=O)(=O)C1` (stereo not drawn), the Potency result was “inactive”.

For `COc1ccc2c(c1)OC(O)(C(F)(F)C(F)F)CC2=O` (stereo not drawn), the Potency is 0.828 µM (active).

As for `CC(=O)Nc1cccc([N+](=O)[O-])c1`, the Potency result was “inactive”.

In the case of `O=[N+]([O-])c1ccc(N/N=C/c2ccccc2)cc1`, the Potency result was “inactive”.

Take `Cc1ccc(N2CC(C(=O)Nc3cc(Cl)ccc3-n3cncn3)CC2=O)cc1` (stereo not drawn): the Potency entry is “inactive”.

For the compound `CCSc1nc2c(c(=O)[nH]1)C(c1cccnc1)C(C(=O)OC(C)C)=C(C)N2` (stereo not drawn), the Potency was 1.31 µM (active).

On to `COc1ccc(-c2ccc(OC(=O)NC3CCS(=O)(=O)C3)cc2)cc1` (stereo not drawn), for which the Potency result was “inactive”.

For the compound `CCOc1ccc(CNC(=O)C2CCCN(c3nnc(C)c4c(C)n(-c5ccccc5)nc34)C2)cc1` (stereo not drawn), the Potency entry was “inactive”.

For `Cc1noc(C)c1COc1ccccc1C(=O)N(C)CC(=O)Nc1cccc(F)c1`, the Potency entry was “inactive”.

For the compound `COc1ccc(Cl)cc1NC(=O)CN(C)C(=O)c1ccc2n[nH]nc2c1`, the Potency result is “inactive”.

As for `O=C(CCc1nc2sc3c(c2c(=O)[nH]1)CCCC3)NCC(=O)Nc1ccccc1Br`, the Potency result was “inactive”.

As to `CCN1CCN(CC(=O)Nc2sc3c(c2C#N)CCC3)CC1`, the Potency result was “inactive”.

For the compound `CC(NC(=O)COc1cccnc1[N+](=O)[O-])c1ccc(Cl)cc1Cl` (stereo not drawn), the Potency result is “inactive”.

Turning to `Cc1ccc(-c2cc(=O)c3ccc(Cl)cc3[nH]2)cc1`, the Potency entry is “inactive”.

In the case of `O=C(NCc1cc(F)cc(C(F)(F)F)c1)C1CCC(=O)N(C2CCCC2)C1` (stereo not drawn), the Potency entry is “inactive”.

As for `O=C(Nc1c2c(nn1-c1ccccc1)CS(=O)(=O)C2)C1CCCC1`, the Potency entry is “inactive”.

`CC1(C)CC(N2CCN(C(c3ccccc3)c3ccccc3)CC2)=CC(=[N+]2CCCCC2)C1`: the Potency was 0.415 µM (active).

Regarding `CC1CCc2[nH]c3ccc(C(=O)N(C)CC(=O)Nc4cccc(F)c4)cc3c2C1` (stereo not drawn), the Potency entry is “inactive”.

`O=C(CNC(=O)C12CC3CC(CC(C3)C1)C2)OCC(=O)N1CCCCC1`: the Potency result was “inactive”.

On to `Cc1cc(NC(=O)c2ccc(F)cc2)ccc1NC(=O)c1ccco1`, for which the Potency entry was “inactive”.

As for `CC(OC(=O)CN1C(=O)c2ccccc2C1=O)C(=O)c1ccccc1` (stereo not drawn), the Potency result was “inactive”.

With `CCSc1ncnc2c(C#N)c3n(c12)CCCCC3`, the Potency is 11.7 µM (active).

Turning to `COc1ccccc1-c1c(C#N)c(N)nc2c1CCC2`, the Potency result is “inactive”.

Turning to `O=C(NC1CCCC1)C(c1ccco1)N(C(=O)c1csnn1)c1ccccc1` (stereo not drawn), the Potency result was “inactive”.

For `CC(=O)c1c(C)n(-c2ccc(C)cc2)c2ccc(O)cc12`, the Potency is 7.38 µM (active).

As for `O=C(C1CC1)N1CCN=C1SCc1ccc(Cl)cc1`, the Potency entry is “inactive”.

Turning to `COc1ccc(C(=O)CCC(=O)Nc2cccnc2)c(OC)c1`, the Potency entry is “inactive”.

As to `COc1ccc(-c2cc(C(=O)NCCCN3CCCC3=O)c3ccccc3n2)cc1OC`, the Potency entry was “inactive”.

With `COc1ccc(Nc2ncnc3sc(C)cc23)cc1`, the Potency result is “inactive”.

Consider `CN(CC(=O)Nc1ccc(F)c(F)c1F)C(=O)Cn1cnc2c1c(=O)n(C)c(=O)n2C`, for which the Potency entry is “inactive”.

Turning to `Cc1cc(=O)oc2c(C)c(OCC(=O)NCCc3ccc(S(N)(=O)=O)cc3)ccc12`, the Potency result was “inactive”.

As to `Cc1cc(C)n(CC(C)NCc2c(C(=O)N3CCOCC3)nc3c(C)cccn23)n1` (stereo not drawn), the Potency result was “inactive”.

Regarding `CCOC(=O)c1cc2n(c1C)-c1ccccc1C2=O`, the Potency was 9.28 µM (active).

With `CCOc1ccc(C(=O)COC(=O)c2ccc(-n3cnnn3)cc2)cc1`, the Potency result was “inactive”.

`CCCCn1c(=S)[nH]c2cc(S(=O)(=O)N3CCCCC3)ccc21`: the Potency is 9.28 µM (active).

Turning to `O=C(/C=C/c1cccc([N+](=O)[O-])c1)OCC(=O)N1CCOCC1`, the Potency entry is “inactive”.

As for `Cc1cccc(NC(=O)NC2(C)CCS(=O)(=O)C2)c1` (stereo not drawn), the Potency entry was “inactive”.

`COC(=O)c1ccc(Nc2ncnc3sccc23)cc1`: the Potency result was “inactive”.

`Cc1ccccc1NC(=O)C(C)OC(=O)CCC(=O)N(CC(C)C)c1c(N)n(CC(C)C)c(=O)[nH]c1=O` (stereo not drawn): the Potency result was “inactive”.

`COc1ccc(-c2csc(NC(=O)COC(=O)Cc3ccc(Cl)cc3Cl)n2)cc1`: the Potency result was “inactive”.

For `COc1ccc(C(=O)NC2CC2)cc1OC1CCN(C/C=C/c2ccccc2)CC1`, the Potency was 11.7 µM (active).

For the compound `COC(=O)C1=C(N)Oc2cc(C)oc(=O)c2C1c1cccnc1` (stereo not drawn), the Potency entry was “inactive”.

For the compound `O=C1NN(c2ccccc2)C(=O)/C1=C/c1ccc(-c2cccc(C(=O)O)c2)o1`, the Potency result is “inactive”.

As to `Cc1cccc(-n2c(=O)c3c(C)c(C)sc3n(CC(N)=O)c2=O)c1`, the Potency result is “inactive”.

For `CC1CCN(S(=O)(=O)c2ccc3c(ccn3CC(=O)O)c2)CC1`, the Potency result was “inactive”.

In the case of `Oc1c(CN2CCCC2)cc(COCc2ccccc2)c2cccnc12`, the Potency is 2.08 µM (active).

Values taken from PubChem BioAssay AID504834 (National Center for Advancing Translational Sciences (NCATS), 2011).
